An excerpt weighted towards active compounds, which were near 19% of everything screened.
HT1080 IDH1KD tx – qHTS for induction of synthetic lethality in tumor cells producing 2HG: qHTS for the HT-1080-IDH1KD cell line | HT-1080 IDH1 knockdown viability, ATP luminescence, 48 h | AID 686971, 2013 | Potency, µM (doses to about 46.1 µM), inactives show at the highest dose activity, negative = toxicity, hits mostly cytotoxic | 360,000 compounds, 2% hits;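 also: potency is read from the fitted curve at half-maximal effect; 0% = DMSO wells and -100% = cell-free medium wells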
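IDH1KD HT-1080 cells, 750/well, RPMI + 5% FBS; compound pinned after 2 h settling; 48 h, 37 °C; CellTiter-Glo luminescence; % activity normalised to DMSO and no-cell wells; curves fitted, classed by r2 and efficacy.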
uPA surface inh – qHTS for Inhibitors of Cell Surface uPA Generation. Potency, µM (doses to about 38.3 µM), for the others: top-dose activity change, negative = inhibition, most hits filed as inhibitors. cell surface uPA generation assay, qHTS. 330,000 compounds, 0.31% hits. AID 540303, 2011; active = well fitted inhibition curve with a large enough effect; inconclusive = small, poorly fitted or top-dose-only effect; inactive = no such curve, though single readings can be large or run the other way; tested in mouse RAW 264.7 cells; also: potency is read from the fitted curve at half-maximal effect; nearly all actives have a fitted effect of over 55% in size
HT1080NT lethal – qHTS for induction of synthetic lethality in tumor cells producing 2HG: qHTS for the HT-1080-NT fibrosarcoma cell line | Potency, µM (top dose mostly 46.1 µM), without a hit: at the highest dose activity, negative = less viability, actives largely listed as cytotoxic | 360,000 compounds, 1.6% hits | AID 686970, 2013 | HT-1080-NT fibrosarcoma viability, CellTiter-Glo ATP luminescence, 48 h;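 also: NT is the 2HG producing partner of a matched IDH1 knockdown line; potency is read from the fitted curve at half-maximal effect; 0% = DMSO-treated cells and -100% = media-only wells without cells; nearly all actives have a fitted effect of over 55% in size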
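Luminescent CellTiter-Glo readout after 48 hours of compound exposure at 37 degrees C defined viability of HT-1080-NT cells. Activity was normalized to DMSO wells and cell-free media wells; concentration-response curves were fitted and assigned curve classes.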
DT40 TDP1 no CPT – qHTS for Inhibitors of human tyrosyl-DNA phosphodiesterase 1 (TDP1): qHTS in cells in absence of CPT; DT40 Tdp1-/- hTDP1 cells, no CPT, ATP luminescence, 48 h; Potency, µM (doses to about 46.2 µM), for the others: at the highest dose activity change, negative = growth inhibition, actives largely listed as inhibitors; 420,000 compounds, 15% hits; AID 686978, 2013; also: potency is read from the fitted curve at half-maximal effect; nearly all actives have a fitted effect of over 55% in size
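Readout: luminescence from CellTiter-Glo after 30 min in the dark at RT. Cells: DT40 Tdp1-/- with stable hTDP1, 400/well. Exposure: compounds alone, ≥48 hr, 37 °C.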
DT40 TDP1 CPT – qHTS for Inhibitors of human tyrosyl-DNA phosphodiesterase 1 (TDP1): qHTS in cells in presence of CPT | chicken DT40 Tdp1-/-;hTDP1 cells + 20 nM CPT, ATP luminescence, 48 h | Potency, µM (highest dose often 46.2 µM), without a hit: top-dose activity change, negative = growth inhibition, most hits filed as inhibitors | 420,000 compounds, 12% hits; also: potency is read from the fitted curve at half-maximal effect; nearly all actives have a fitted effect of over 55% in size
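Chicken DT40 Tdp1-/- cells stably complemented with human TDP1 were seeded at 400 cells/well in medium containing 20 nM camptothecin, exposed to pin-transferred compounds, and grown at 37 °C for at least 48 hr. Viability was read as ATP luminescence.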
IL-1B inflam inh – qHTS for Inhibitors of Inflammasome Signaling: IL-1-beta AlphaLISA Primary Screen. activity change, % at 57.5 µM. THP-1 LPS/ATP IL-1B secretion, AlphaLISA, 16 h; active compounds read low. AID 743279, 2014. 360,000 compounds, 4.7% hits; in the data active = activity change below about -50%; inconclusive = mostly about -30% to -49%
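Secreted IL-1B measured by AlphaLISA bead assay after 16 h compound exposure of THP-1 cells; compounds (final up to 57.5 uM) added 1 h before LPS (250 ng/mL) and ATP (1.25 mM) stimulation; lower signal means less secretion.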
* = called active by the depositor; i = inactive; ? = inconclusive; . = no result shown. Unless noted, calls follow the shape of the dose curve; as a rule, active = well fitted curve in the direction sought with a large enough effect; inconclusive = small, poorly fitted or top-dose-only effect, or another doubt; inactive = no such curve, though single readings can be large; an effect the other way counts as inactive or inconclusive. Unless noted, % is scaled to controls: 0 for no effect and ±100 for the full control effect.

SMILES | HT1080 IDH1KD tx | uPA surface inh | HT1080NT lethal | DT40 TDP1 no CPT | DT40 TDP1 CPT | IL-1B inflam inh
N#C/C(=C(/O)c1ccc(Cl)c([N+](=O)[O-])c1)c1nc2ccccc2[nH]1 | -14% | -12% | -13% | ? | 15µM* | ?
Cc1nnc(SCC(=O)Nc2nccs2)n1C(C)C | 4% | 5% | 20% | 1% | 3% | 9
CC(NC(=O)Nc1cc(Cl)ccc1Cl)c1c(-n2cccc2)sc2c1CCCC2 (centres undefined) | . | . | . | 18µM* | ? | .
CCOc1ccc(S(=O)(=O)N2CCC(C(=O)NC3CC3)CC2)cc1Cl | 0% | 1% | 3% | -27% | ? | -10
Cc1cccc(C)c1NC(=O)CSc1nnc(CCCCCNC(=O)OC(C)(C)C)o1 | -2% | -1% | -1% | 13µM* | 15µM* | 4
CN(C)C(=O)CCc1ccc2c3c([nH]c2c1)[C@]1(C)[C@@H](C(=O)N2CCCCC2)C[C@H](CC(=O)NCc2cccc(C(F)(F)F)c2)C(=O)N1CC3 | -15% | 3% | -9% | 21µM* | 21µM* | -25
O=C(Nc1nc(-c2ccccc2)cs1)c1ccc(N2CCOCC2)c([N+](=O)[O-])c1 | ? | -7% | ? | 8.2µM* | 15µM* | ?
COc1ccccc1-n1nnnc1SCC(=O)N(C)C1CCS(=O)(=O)C1 (centres undefined) | 4% | 21% | 4% | 16% | -7% | 0
Nc1nc2c(Br)ccc(Br)c2cc1C(=O)NCc1cccc2ccccc12 | 16µM* | . | -20% | ? | ? | -2
Cc1ccccc1C(=O)/C(C#N)=N/Nc1c(C)n(C)n(-c2ccccc2)c1=O | ? | -8% | -26% | 3.7µM* | 4.6µM* | 0
O=C(CCc1ccccc1)NNC(=S)NC(=O)c1ccc(Cl)cc1 | ? | -1% | ? | 23µM* | ? | 14
CCOc1ccc(NC(=O)Cn2c(=O)n(-c3cccc(Cl)c3)c(=O)c3c2c2cc(C)ccc2n3C)cc1 | . | . | . | 1% | -9% | .
N#C/C(=C/c1ccccc1)C(=O)NCc1ccccc1 | -12% | -1% | -6% | ? | -31% | -77*
CC(C)(C)c1ccc(C(=O)O/N=C(\N)c2ccccn2)cc1 | ? | -15% | ? | -22% | 23µM* | -65*
COc1ccc(NC(=O)Cn2nnc(C(=O)NCc3ccc4c(c3)OCO4)c2N)cc1 | -29% | 4% | -21% | -11% | -4% | -5
CCc1cc(/C=C/c2ccnc3ccccc23)ccc1N(C)C | . | . | . | 2.8µM* | 5µM* | .
CCN1CCN(c2oc(/C=C/c3ccc(OC)c(OC)c3)nc2C#N)CC1 | . | . | . | ? | 16µM* | .
Cc1cccc(S(=O)(=O)c2cn(Cc3ccccc3)c3cc(N4CCCCC4C)c(F)cc3c2=O)c1 (centres undefined) | . | . | . | ? | -58% | .
O=C(CN1CCN(C(=O)c2c(F)cccc2F)CC1)Nc1ccccc1C(F)(F)F | 0% | -6% | 8% | ? | -29% | -4
CCn1ccnc1CN(C)C(=O)c1cc(COc2ccccc2SC)on1 | 3% | 2% | 1% | -29% | ? | i
CCCNC(=O)C1(C)CCN(C(=O)/C=C/c2ccccc2)C1 (centres undefined) | 13% | . | ? | 0% | 5% | 10
C=CCN1C(=O)CSC1=Nc1ccc(NC(C)=O)cc1 | 3% | 12% | 0% | -5% | 10% | 11
CCN(CC)CC(O)COCCC12CC3CC(CC(C3)C1)C2 (centres undefined) | ? | -7% | ? | ? | ? | -2
Cc1ccc(O)c(NC(=O)C2CC(c3c(F)cccc3Cl)=NO2)c1 (centres undefined) | -7% | -6% | -7% | ? | -19% | -17
Cc1cc(C(=O)Nc2ccncc2)ccc1[N+](=O)[O-] | 5% | -12% | 10% | 15µM* | ? | -4
SMILES | HT1080 IDH1KD tx | uPA surface inh | HT1080NT lethal | DT40 TDP1 no CPT | DT40 TDP1 CPT | IL-1B inflam inh
O=C(O)CC1(CC(=O)Nc2ccc3ccccc3n2)CCCCC1 | 7% | -1% | 0% | 1% | 15% | 17
CC(C)N(C#N)c1nc(N2CCOCC2)nc(N2CCOCC2)n1 | -10% | 3% | -10% | 10µM* | 21µM* | ?
COCCNC(=O)C1Cc2c(-c3cccc(NC(C)=O)c3)ccnc2O1 (centres undefined) | -2% | . | -1% | ? | ? | 29
CC(=O)N/C(=N\c1nc(C)cc(C)n1)Nc1ccc(Cl)cc1Cl | 26% | 5% | 18% | -13% | 22% | 10
Cc1cc(/C=C(/C#N)c2cccc(F)c2)c(C)n1-c1cccnc1 | -30% | -13% | ? | ? | ? | -89*
CC1(C)CC(=O)C2=C(C1)Nc1ccccc1NC2c1cc(Cl)ccc1O (centres undefined) | -19% | 1% | -24% | 23µM* | 18µM* | -18
O=C(Nc1cc(-c2ccccc2)sc1C(=O)O)c1cccc(F)c1 | -12% | 4% | -12% | 15µM* | ? | -8
CCOC(=O)c1cc2c(C)n(-c3ccc(OCC)cc3)c(C)c2ccc1=O | -19% | -10% | -19% | 15µM* | 26µM* | -19
O=C(NC1CCN(Cc2ccccc2)CC1)c1ccccc1NS(=O)(=O)c1ccc(F)c(F)c1 | -6% | -14% | -16% | ? | -30% | 26
COc1cc(/C(O)=C(\C#N)c2nc3ccccc3[nH]2)cc(OC)c1OC | 5% | 0% | -1% | 13µM* | ? | ?
O=C1c2ccccc2C(=Cc2cccnc2)c2ccccc21 | 2% | . | 2% | ? | -5% | -17
CN(C)c1ccc(C(CNC(=O)c2ccc(C#N)cc2)c2c[nH]c3ccccc23)cc1 (centres undefined) | -26% | 7% | -17% | 21µM* | ? | ?
O=S(=O)(c1ccc(-c2csc(=Nc3ccccc3)n2CCCN2CCOCC2)cc1)N1CCOCC1 | -3% | 2% | -22% | ? | ? | -61*

Source: PubChem BioAssay (National Center for Advancing Translational Sciences (NCATS))
